According to PubChem BioAssay (NCATS):
Unmarked numbers belong to inactive results. Results filed as inconclusive are left out. The source made the active and inactive calls. The call rests on the fitted dose curve; in most records, active means well fitted curve in the direction sought with a large enough effect; inconclusive means small, poorly fitted or top-dose-only effect, or another doubt; inactive means no such curve, though single readings can be large; an effect the other way counts as inactive or inconclusive.

Test system: not listed separately
Experiment: Primary fluorescence-based thiol-reactive (MSTI) qHTS assay for identification of artifact compounds. (AID 1845221); further: nearly all actives have a fitted effect of over 65% in size; further: potency means the concentration at half of the fitted maximal effect;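 on activity change, negative = thiol reactive: thiol-reactive compounds lower the probe fluorescence signal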
Settings: MSTI thiol-reactivity probe, 1 h; series mostly up to 53.8 µM; activity change, negative = thiol reactive: at the top concentration
In short: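 One-hour, room-temperature, dark incubation of compound with 4 uM MSTI in PBS (pH 7.4, 2% DMSO) precedes a fluorescence read at 525 nm excitation, 598 nm emission; Hill-equation fitting yields concentration-response values.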

Structure (SMILES) | activity change, negative = thiol reactive | Potency
CC(C)c1ccc2c(c1)[C@H](O)CC1[C@@](C)(C(=O)O)CCC[C@]21C (some centres undefined) | -2.16% | –
C=C1CCC2C(C)(C)CCC[C@]2(C)[C@H]1CC/C(C)=C/C(=O)O (some centres undefined) | 26.7% | –
CC(C)(Oc1ccc(-c2nc3cc(Cl)ccc3s2)cc1)C(=O)O | 187% | –
O=C(O)c1ccnc2cc(C(OCC3CCC(F)(F)CC3)c3ccccc3Cl)[nH]c12 (centres undefined) | 3.22% | –
C=C(C)C1CCC2(C(=O)OC3OC(COC4OC(CO)C(O)C(O)C4O)C(OC4OC(C)C(O)C(O)C4O)C(O)C3O)CCC3(C(=O)O)C(CCC4C5(C)CCC(=O)C(C)(C)C5CCC43C)C12 (centres undefined) | 183% [at 11.5 µM] | –
COC(=O)[C@]1(C)CCC[C@@]2(C)[C@@H]3CC[C@@H]4C[C@@]3(CC[C@@H]21)C[C@H]4C(=O)O | 57.8% | –
CC(O)C(=O)/C=C/C=C/C(=O)OC1C=C2COC(=O)C2(O)C2(C)CCCC(C)(C)C12 (centres undefined) | 33.6% [at 25.6 µM] | –
COc1cc(O)c(C(=O)O)c(CCc2ccccc2)c1 | -21.6% | –
O=C1C[C@@]2(C(=O)N1)C(=O)N(Cc1ccc(Br)cc1F)C(=O)c1cccn12 | 131% | –
CC(C(=O)Nc1cc(C#N)ccc1CCCC(=O)O)c1ccc(F)c2ccccc12 (centres undefined) | 46.6% | –
CN(C)C(=O)C(O)C(Cc1ccccc1)NC(=O)c1cc2cc(Cl)ccc2[nH]1 (centres undefined) | 344% | –
CC1=C2CC3C(CCC3(C)O)C(C)(O)CC2OC1=O (centres undefined) | – | 23.8 µM (active)
O=C(Cn1c2ccccc2c2nc3n(c(=O)c21)CCS3)N1CCCC1 | 40.8% | –
COc1ccc(/C=C/C(=O)N2CCCC2)cc1 | -0.503% | –
COC(=O)c1ccccc1O[C@@H]1O[C@H](CO[C@@H]2OC[C@@H](O)[C@H](O)[C@H]2O)[C@@H](O)[C@H](O)[C@H]1O | – | 5.19 µM (active)
O=C(N[C@H](Cc1ccccc1)C(=O)O)c1sc2cc(F)ccc2c1Cl | 149% | –
Cn1nccc1-c1ccccc1Oc1ccc(S(=O)(=O)Nc2nccs2)cc1C#N | 106% | –
COc1ccc(NC(=O)c2ccc(-c3ccc(C(N)=O)cc3C)cc2)cc1N1CCN(C)CC1 | -12.3% | –
O=C(O)[C@H](Cc1ccccc1)Oc1ccc(-c2ccccc2)cc1 | 103% | –

Test system: Nanoluciferase (engineered Oplophorus gracilirostris luciferase)
Experiment: Primary Nanoluciferase (NLuc) qHTS assay for identification of artifact compounds. (AID 1845222);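 further: NLuc secreted into diluted conditioned medium of S16 cells; 0% = DMSO and -100% = no enzyme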
Settings: NLuc-conditioned medium, Nano-Glo luminescence, 5 min; series mostly up to 54.1 µM; activity, negative = inhibition: at the top concentration
In short: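 NLuc from S16 cell medium (1:55) plus test compounds, 15 min, room temperature. Luminescence after Nano-Glo (1:100) addition, 5 min.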

Structure (SMILES) | activity, negative = inhibition
C/C=C/C=C/C=C/C(=O)N(C)C(C(=O)NC(C)C(=O)N1CCCC1C(N)=O)C(C)C (centres undefined) | 3.05% [at 25.7 µM]
CCC(C)/C=C(C)/C=C/C1=CC2=CC(=O)C(C)(O)C(OC(C)=O)C2CO1 (centres undefined) | -3.87%
CC(=O)OC1C(C)C2C(OC3OC(CO)C(O)C(O)C3O)OC=C(C(=O)O)C2C1OC(=O)c1ccccc1 (centres undefined) | 0.535% [at 25.7 µM]
C=CC(C)(C)C12Nc3c(ccc4c3OC(C)(C)C=C4)C1(O)CC1C(=O)N3CCCC3C(=O)N12 (centres undefined) | 4.76% [at 25.7 µM]
CCC12CCCN3CCc4c(n(c5ccccc45)C(O)C1)C32 (centres undefined) | 3.66%
CC1(CO)CCCC2(C)C3COC(=O)C3=CC(O)C12 (centres undefined) | -2%
CN1CCN(C2=Nc3ccccc3Nc3ccc(O)cc32)CC1 | 4.77%
CC1CC=C2C1CC1(O)C(=O)CC2(C)C1(C)CO (centres undefined) | -7.87%
C[C@H]1[C@H](C)CC[C@]2(C(=O)OC3OC(CO)C(O)C(O)C3O)CC[C@]3(C(=O)O)C(=CCC4[C@@]5(C)CC[C@H](O[C@@H]6O[C@@H](C)[C@H](OC7OC(CO)C(O)C(O)C7O)[C@@H](O)[C@H]6O)C(C)(C)C5CC[C@]43C)[C@H]12 (some centres undefined) | 1.44% [at 11.6 µM]
CC1(C(=O)O)CC[C@]2(C(=O)OC3OC(CO)C(O)C(O)C3O)CC[C@]3(C)C(=CCC4[C@@]5(C)CC[C@H](OC6OCC(O)C(O)C6OC6OC(CO)C(O)C(O)C6O)C(C)(C)C5CC[C@]43C)C2C1 (some centres undefined) | 1.15% [at 11.6 µM]
CCCCOc1nc(N)c2c(n1)N(Cc1cccc(CN3CCCC3)c1)CC(=O)N2 | 1.9%
CC(=O)O[C@H]1[C@H](O[C@H]2CC[C@]34C[C@]35CC[C@]3(C)[C@@H]([C@@]6(C)CC[C@@H](C(C)(C)O)O6)[C@@H](O)C[C@@]3(C)[C@@H]5C[C@H](O[C@@H]3O[C@H](CO)[C@@H](O)[C@H](O)[C@H]3O)[C@H]4C2(C)C)OC[C@@H](OC(C)=O)[C@@H]1O | -0.667%
C/C=C(\C)C(=O)OCC1OC(OCC2OC(OC3(CO)OC(CO)C(O)C3O)C(O)C(O)C2O)C(O)C(O)C1O (centres undefined) | 2.75% [at 25.7 µM]
C/C=C1/[C@H](O[C@@H]2O[C@H](CO)[C@@H](O)[C@H](O)[C@H]2O)OC=C(C(=O)OC)[C@H]1CC(=O)OCCc1ccc(OC(=O)C[C@@H]2C(C(=O)OC)=CO[C@@H](O[C@@H]3O[C@H](CO)[C@@H](O)[C@H](O)[C@H]3O)/C2=C/C)cc1 | 2.4% [at 11.6 µM]
C/C=C/C=C/C=C/C(=O)O[C@@H]1[C@@H](OC)C2=C(C(=O)N(C(CCC(=O)O)C(=O)O)C2)[C@@]2(C)CCCC(C)(C)[C@H]12 (some centres undefined) | -2.13% [at 25.7 µM]
COc1c2c(c(C)c3c1C(=O)OC3)OC1(C)CC(O)C34OC(OC)(CCC3(C)C1C2)OC4(C)CO (centres undefined) | 0.997% [at 25.7 µM]
C=C1CC2C(C)(CCC(=O)O)C(C(C)(C)O)CCC2(C)C2(C(=O)OC)C(=O)C(C)(O)C(=O)C12C (centres undefined) | -2.98% [at 25.7 µM]
C=C[C@H]1[C@H](O[C@@H]2O[C@H](CO)[C@@H](O)[C@H](OC(=O)/C=C/c3ccc(O)c(OC)c3)[C@H]2O)OC=C2C(=O)OCC[C@]21O | -5.08% [at 25.7 µM]
CCCCNc1nc(N)c2[nH]c(=O)n(Cc3ccc(OCCN(C)C)nc3)c2n1 | 1.98%
COC(=O)c1[nH]c(=O)c2ccccc2c1-c1ccc[nH]1 | -8.72%
